Legend:
Conditions in all cases: concentration: 1 μM, replicates: in singlicate; n = 1
[1] = tested on: T1, IKK-alpha
T1 construct: gene CHUK

[2] = tested on: T2, IKK-beta
T2 construct: gene IKBKB

[3] = tested on: T3, IKK-epsilon
T3 construct: gene IKBKE

[4] = tested on: INSRR
[5] = tested on: INSR
[6] = tested on: IRAK1
[7] = tested on: IRAK3
[8] = tested on: IRAK4
[9] = tested on: ITK
[10] = tested on: JAK1(JH1domain-catalytic)
[11] = tested on: JAK1(JH2domain-pseudokinase)
[12] = tested on: JAK2(JH1domain-catalytic)
[13] = tested on: JAK3(JH1domain-catalytic)
[14] = tested on: T4, JNK1
T4 construct: gene MAPK8

[15] = tested on: T5, JNK2
T5 construct: gene MAPK9

[16] = tested on: T6, JNK3
T6 construct: gene MAPK10

[17] = tested on: KIT-autoinhibited
[18] = tested on: KIT
[19] = tested on: LATS1
[20] = tested on: LATS2
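Also: KINOMEscan kinase panel screen.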

Row | SMILES | %Inh [1] [%] | %Inh [2] [%] | %Inh [3] [%] | %Inh [4] [%] | %Inh [5] [%] | %Inh [6] [%] | %Inh [7] [%] | %Inh [8] [%] | %Inh [9] [%] | %Inh [10] [%] | %Inh [11] [%] | %Inh [12] [%] | %Inh [13] [%] | %Inh [14] [%] | %Inh [15] [%] | %Inh [16] [%] | %Inh [17] [%] | %Inh [18] [%] | %Inh [19] [%] | %Inh [20] [%]
1 | Fc1cc(Cl)ccc1Nc1ccnc2cc(-c3ccc(CN4CCSCC4)o3)ccc12 [GW560106] | 31 | 9 | 0 | 0 | 0 | 18 | 7 | 0 | 8 | 11 | 0 | 0 | 0 | 13 | 34 | 1 | 11 | 100 | 73 | 0
2 | CN(c1ccc(NC(=O)N2CCN(CCCN3CCOCC3)CC2)cc1)c1ccnc(Nc2ccc(CS(C)(=O)=O)cc2)n1.Cl [GW830899] | 0 | 0 | 0 | 0 | 0 | 0 | 50 | 0 | 0 | 0 | 44 | 65 | 14 | 46 | 0 | 0 | 0 | 98.8 | 0 | 0
3 | Cc1ccc(NC(=O)c2ccc(Cl)c(Cl)c2)cc1-c1ccc(C(=O)Nc2ccncc2)cc1 [GSK1398460] | 0 | 10 | 24 | 0 | 0 | 0 | 3 | 7 | 10 | 9 | 0 | 0 | 0 | 11 | 4 | 0 | 9 | 100 | 0 | 3
4 | COC(=O)Nc1nc2ccc(Oc3ccc(CC(=O)Nc4cc(C(F)(F)F)ccc4F)cc3)cc2[nH]1 [GW680903] | 7 | 1 | 0 | 0 | 0 | 26 | 0 | 14 | 14 | 6 | 0 | 7 | 0 | 1 | 6 | 0 | 8 | 100 | 12 | 0
5 | COc1cccc(NC(=O)NCCNc2ccnc(Nc3ccc(F)cc3)n2)c1 [GSK1379879] | 0 | 0 | 0 | 0 | 0 | 25 | 14 | 21 | 6 | 23 | 0 | 22 | 0 | 25 | 17 | 13 | 0 | 46 | 0 | 0
6 | O=C(Nc1c(F)cccc1F)c1cc(C(=O)c2ccccc2F)c[nH]1 [GSK1326180] | 0 | 0 | 0 | 5 | 17 | 0 | 7 | 0 | 0 | 3 | 0 | 0 | 0 | 4 | 17 | 0 | 0 | 9 | 0 | 0
7 | c1ccc(Oc2ccc(Nc3ccnc4cc(-c5ccc(CN6CCCCC6)o5)ccc34)cc2)nc1 [GW567143] | 12 | 8 | 0 | 5 | 10 | 24 | 0 | 6 | 10 | 0 | 0 | 2 | 0 | 22 | 30 | 7 | 8 | 96.5 | 0 | 0
8 | COc1ccc(C)c(Nc2ccnc(Nc3ccc(-c4cnc[nH]4)cc3)n2)c1.Cl [GW784041] | 0 | 0 | 0 | 0 | 0 | 0 | 35 | 0 | 18 | 100 | 76 | 14 | 0 | 14 | 0 | 0 | 0 | 70 | 12 | 0

— PMC5540273 (PLoS ONE, 2017)
